# The whole screen tested about 370,000 compounds, of which about 3,100 (0.84%) were called active.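 Rule for the calls: active = inhibition above the mean of compounds lying between control limits plus 3 SD, set per campaign (cut at about 8.5% in these data); inactive = the rest.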 Shown is part of a subset that was picked to be rich in actives.
# Molecular target: Disintegrin and metalloproteinase domain-containing protein 17 (Homo sapiens) (UniProt P78536)
# Assay: ADAM17 inhibitors, primary screen, biochemical, QFRET (AID 720648);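 note: 0% = DMSO-only wells as the low control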
# Conditions: recombinant ADAM17, EDANS/DABCYL FRET peptide cleavage; at 6.95 µM; stronger effect = higher value
# Sequence of Disintegrin and metalloproteinase domain-containing protein 17 (Homo sapiens) (P78536 215-824 limits assumed): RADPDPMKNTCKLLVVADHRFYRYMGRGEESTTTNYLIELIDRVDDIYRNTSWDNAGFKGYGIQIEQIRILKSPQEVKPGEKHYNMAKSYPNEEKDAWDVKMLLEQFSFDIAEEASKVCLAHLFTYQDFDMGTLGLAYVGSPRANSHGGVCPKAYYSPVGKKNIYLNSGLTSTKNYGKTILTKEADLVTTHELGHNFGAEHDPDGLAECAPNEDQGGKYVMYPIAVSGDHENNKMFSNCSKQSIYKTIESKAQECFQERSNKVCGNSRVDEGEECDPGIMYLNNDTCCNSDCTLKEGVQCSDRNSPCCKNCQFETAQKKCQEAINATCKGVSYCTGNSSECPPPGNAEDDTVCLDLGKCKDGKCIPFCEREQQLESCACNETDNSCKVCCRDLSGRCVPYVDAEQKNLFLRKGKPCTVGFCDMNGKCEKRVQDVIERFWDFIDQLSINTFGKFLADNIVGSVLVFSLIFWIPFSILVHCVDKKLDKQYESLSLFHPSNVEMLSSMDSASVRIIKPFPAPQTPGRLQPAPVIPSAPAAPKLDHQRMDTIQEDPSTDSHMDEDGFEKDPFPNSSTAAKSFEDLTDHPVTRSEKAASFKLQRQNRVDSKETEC
row,SMILES,inhibition
1,O=C1NC(=O)C(C/C=C/c2ccccc2)C(=O)N1,-2.76% (inactive)
2,CCOC(=O)CC(SP1(=S)OCC2(CCCCO2)C(C2CCCCO2)O1)C(=O)OCC (stereo not given),12.4% (active)
3,CN(C)C(=O)Oc1ccc2c(c1)O/C(=C\c1ccccc1)C2=O,-16.6% (inactive)
4,CNC(=O)Nc1ccc(C(O)(C(=O)OC)C(F)(F)F)cc1 (stereo not given),-0.16% (inactive)
5,Cc1ccc(C(C)C)c(OCC(=O)N2CCN(CC(=O)N3CCOCC3)CC2)c1,1.57% (inactive)
6,COC(=O)C1=C(c2ccc(-c3ccccc3)c(F)c2)C[C@@H]2CC[C@H]1N2C(=O)NCc1ccc(F)cc1,16.6% (active)
7,COC(=O)C1=C(c2ccc(F)cc2OCc2ccccc2)C[C@@H]2CC[C@H]1N2C(=O)NCc1ccc(Cl)cc1,3.55% (inactive)
8,CC(=O)NCC1=C(c2ccc3ccccc3c2)C[C@@H]2CC[C@H]1N2Cc1ccco1,1.8% (inactive)
9,CCN1CCN(c2ccc([N+](=O)[O-])cc2C#N)CC1,-2.11% (inactive)
10,O=C1C2(Cl)C3(Cl)C4(Cl)C(Cl)(Cl)C5(Cl)C3(Cl)C1(Cl)C5(Cl)C24Cl (stereo not given),11.4% (active)
11,Cn1cc(C(=O)OCC(=O)N2CCCC2)c2ccccc21,1.16% (inactive)
12,COC(=O)C1=C(c2cccc(OCc3ccccc3)c2)C[C@@H]2CC[C@H]1N2C(=O)NCc1ccc(Br)cc1,7.72% (inactive)
13,Cc1nc2ccccc2c(=O)n1-c1ccc(Cl)cc1Cl,0.07% (inactive)
14,CCOP(=O)(OCC)C(NC(=O)NC)C(N)=O (stereo not given),-4.24% (inactive)
15,CO[C@H]([C@H](C)/C=C/N(C)C=O)[C@@H](C)C(=O)CC[C@H](C)[C@H](O)[C@H](C)[C@H]1OC(=O)/C=C/C(C)=C/[C@H](O)[C@H](OC)C[C@@H]2C=CC[C@@H](C[C@H](OC)[C@@]3(CO3)[C@@H](OC)C[C@@H](OC)[C@@H]1C)O2,-1.19% (inactive)

# From PubChem BioAssay AID720648 (The Scripps Research Institute Molecular Screening Center, 2013)
